Sm TGR block: qHTS Assay for the Inhibitors of Schistosoma Mansoni Peroxiredoxins | Schistosoma mansoni thioredoxin glutathione reductase (TGR), Q962Y6 | AID 485364, 2010 | hit rate 3% among 360,000 | Potency, µM (highest dose often 114 µM), without a hit: at the top dose activity change, negative = inhibition, actives largely listed as inhibitors | purified TGR, DTNB reduction, TNB absorbance 405 nm; also: % is scaled to controls: 0 for no effect and ±100 for the full control effect; nearly all actives have a fitted effect of over 60% in size
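Kinetic colorimetric format: TGR-catalysed, NADPH-driven DTNB reduction monitored via TNB absorbance. Enzyme dispensed at 20 nM; compound exposure 15 min at room temperature before reaction start.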
Pf growth 96h: Primary qHTS for delayed death inhibitors of the malarial parasite plastid, 96 hour incubation | P. falciparum luciferase reporter growth, 96 h | Potency, µM (doses to about 28.7 µM), inactives show top-dose activity change, negative = inhibition, actives largely listed as inhibitors | hit rate 6.9% among 320,000 | AID 504834, 2011; also: % is scaled to controls: 0 for no effect and ±100 for the full control effect
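Erythrocytes infected with luciferase-expressing P. falciparum were dispensed at 2% hematocrit and 0.05% parasitemia (final), then incubated with compounds 96 hours at 37 C in 5% CO2. Luminescence after detection reagent addition reported growth.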
SARS PLpro yeast: qHTS of Yeast-based Assay for SARS-CoV PLP | S. cerevisiae expressing SARS-CoV PLpro, growth rescue | Potency, µM (top dose mostly 32.9 µM), without a hit: top-dose activity, positive = growth rescue, hits mostly activators | hit rate 0.19% among 330,000 | AID 485353, 2010; calls by dose curve; also: 0% is about no effect; nearly all actives have a fitted effect of over 55% in size
Pf growth 48h: Primary qHTS for delayed death inhibitors of the malarial parasite plastid, 48 hour incubation; P. falciparum luciferase growth in erythrocytes, 48 h; Potency, µM (top dose mostly 28.7 µM), for the others: at the highest dose activity change, negative = inhibition, hits mostly inhibitors; hit rate 5.9% among 310,000; AID 504832, 2011; also: % is scaled to controls: 0 for no effect and ±100 for the full control effect
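Luciferase-expressing P. falciparum in infected erythrocytes (2% hematocrit, 0.1% parasitemia final) in RPMI 1640/0.5% Albumax were exposed to compound for 48 hours at 37 C, 5% CO2; growth read as luminescence.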
Active calls of the source: *; ? = inconclusive; . = no result given; [ ] = dose if it differs, or a comment. Most compounds without a hit are left out; they make up all but 12% or so of the library. Unless noted, calls follow the shape of the dose curve; as a rule, active = well fitted curve in the direction sought with a large enough effect; inconclusive = small, poorly fitted or top-dose-only effect, or another doubt; inactive = no such curve, though single readings can be large; an effect the other way counts as inactive or inconclusive. Potency is read from the fitted curve at half-maximal effect.

SMILES	Sm TGR block	Pf growth 96h	SARS PLpro yeast	Pf growth 48h
COC(=O)c1ccc2[nH]c(C)cc(=O)c2c1	3%	7%	-10%	-7%
CCCCn1c(N)c(N(CCOC)C(=O)C2CCN(c3ncnc4sc(C)c(C)c34)CC2)c(=O)[nH]c1=O	7%	12µM*	-2%	12µM*
Cc1cc(N2CCN(C)CC2)ccc1NC(=O)c1cccc(S(=O)(=O)N2CCc3ccccc3C2)c1	-5%	10µM*	-5%	?
CCOC(=O)C(NC(C)=O)C(OC(C)=O)c1cccc(N(CCCl)CCCl)c1 (configuration not stated)	-21%	10µM*	18%	?
CCNC(=O)C(=O)NCC(c1cccs1)S(=O)(=O)c1ccc(C)cc1 (configuration not stated)	?	4.1µM*	3%	22%
CCOc1ccc(CN(C)c2nc(-c3cccnc3)nc3ccccc23)cc1OC	1%	?	-50%	12µM*
COc1cc2cc(C(=O)N/N=C/c3ccccc3Cl)[nH]c2cc1OC	-1%	?	-2%	?
COc1cc(O)cc(O)c1C(=O)/C=C/c1ccccc1	?	45%	-1%	?
CC(=O)c1cc(CN2CCCCC2)cc(OC(C)C)c1	-34%	13%	10%	4%
Cc1nc(SCc2ccccc2F)c2oc3ccccc3c2n1	-7%	8.3µM*	1%	?
CC(=O)OCC1=C(C(=O)O)N2C(=O)C(NC(=O)C(C)Cn3cc(Cl)cn3)C2SC1 (configuration not stated)	28µM*	?	0%	?
O=C(CSc1ccc(-c2ccco2)nn1)c1ccccc1	8.9µM*	?	-6%	56%
C(#Cc1ccc(C#CCN2CCCC2)cc1)CN1CCCC1	-13%	?	-1%	-17%
COc1ccc(S(=O)(=O)Cc2ccc(C(=O)NCc3ccccc3)o2)cc1	-26%	?	-2%	19%
COc1ccc(-c2nc(N/N=C(\C)c3ccc(O)cc3)c3ccccc3n2)cc1	14%	-98%	0%	?
Cc1ccc(S(=O)(=O)Cn2nnnc2C(C(C)C)N2CCN(Cc3ccco3)CC2)cc1 (configuration not stated)	3%	10%	2%	10µM*
COc1ccc(/C=C/c2nc(S(=O)(=O)c3ccccc3)c(NCCCN(C)C)o2)cc1OC	?	?	-3%	12µM*
Cc1ccccc1OCC(=O)Nc1ccc(-c2nc3cc(Cl)cc(Cl)c3o2)cc1	5%	.	.	.
CCCCn1c(C)c(C(=O)OCC)c2c(CN3CCCC3)c(O)ccc21	4%	4.7µM*	2%	.
Brc1ccc(-c2ccc(/C=N/Nc3nc4ccccc4[nH]3)o2)cc1	-12%	13µM*	-106%	0.41µM*
Clc1cccc(Nc2nc(N3CCOCC3)nc(N3CCOCC3)n2)c1	-4%	?	2%	?
CCOC(=O)Cc1csc(NC(=O)CCc2ccc(S(=O)(=O)N3CCOCC3)cc2)n1	-22%	?	-3%	2.6µM*
O=c1c2sc3ccccc3c2n(Cc2ccc(Cl)cc2)c(=O)n1Cc1ccco1	-8%	.	.	.
c1ccc(-c2[nH]c(-c3ccccc3)[n+](CC3CO3)c2-c2ccccc2)cc1 (configuration not stated)	6%	10µM*	-33%	?
COC(=O)C1=C(c2ccc(-c3ccccc3)c(F)c2)C[C@@H]2CC[C@H]1N2C(=O)NCc1cc(C)oc1C(F)(F)F	1%	?	0%	2.3µM*
SMILES	Sm TGR block	Pf growth 96h	SARS PLpro yeast	Pf growth 48h
CC(Cc1ccccc1)NC(=O)c1ccc(N)cc1 (configuration not stated)	-1%	12µM*	5%	102%
Oc1ccc(-c2[nH]ncc2-c2ccc(Cl)cc2)c(O)c1	-4%	-3%	2%	?
CC(=O)Nc1ccccc1C(=O)C(=O)Nc1cccc(Br)c1	-3%	?	-5%	26%
Cc1ccc(C#CC[N+]2(C)CCCCC2)cc1	1%	1.9µM*	1%	6.6µM*
O=C1C=CC(=O)N1c1cccc(-c2ccccc2)c1	0.71µM*	32%	-7%	14%
COC(=O)[C@@]1(Cc2ccc(F)cc2)[C@H]2c3cc(C(=O)N(C)C)n(Cc4ccccn4)c3C[C@H]2CN1C(=O)c1ccccc1	-6%	2.9µM*	-17%	3.3µM*
N#Cc1c(C(F)(F)F)cc(-c2cccs2)nc1SCc1ccccc1F	-2%	.	.	.
CCN1CCN(CCCNC(=O)Cn2c(-c3cccs3)cc3cc(F)ccc32)CC1	-24%	.	.	.
Cc1ccc2cc3cc(C(=O)N4CCCCC4C)oc3nc2c1 (configuration not stated)	-16%	45%	-1%	9.3µM*
O=C1CS(=O)(=O)C2(C(=O)N(Cc3ccccc3Cl)c3ccccc32)N1c1ccc(F)cc1 (configuration not stated)	10%	.	.	.
NCCCC[C@H]1CNC(=O)C(=O)N1CCC12CC3CC(CC(C3)C1)C2	-8%	7.4µM*	0%	12µM*
CCOc1ccc(NC(=O)Cn2c(=O)n(CCCC(=O)NCCc3ccc(Cl)cc3)c(=O)c3ccccc32)cc1	-3%	.	.	.
C/C(=N\Nc1nc(N2CCOCC2)nc(N2CCOCC2)n1)c1cccc([N+](=O)[O-])c1	4%	9%	-1%	10µM*
CCOC(=O)C1=C(COC(=O)c2ncc(Cl)c(Cl)c2Cl)NC(=O)NC1C (configuration not stated)	-24%	1%	.	2%
S=C(NCCN1CCOCC1)N/N=C/c1c2ccccc2cc2ccccc12	-17%	.	-6%	-16%
CCOC(=O)N1CCc2c(sc3nc(SC(C)C)n(N)c(=O)c23)C1	6%	12µM*	-3%	?
O=C(Nc1ccnn1C1CCN(Cc2ccc(CO)o2)CC1)c1ccccc1	-15%	?	3%	-4%
CCN(CC)c1cc(C)c2cc(NC(=O)/C=C/c3ccccc3Cl)ccc2n1	11%	.	.	.
Cc1ccc(S(=O)(=O)N2CCOCC2)cc1C(=O)Nc1ccncc1	-8%	-19%	-3%	-9%
O=S(=O)(c1ccc(Cl)cc1)c1nnn2c1nc(N1CCCCC1)c1sccc12	-7%	.	.	.
Cc1ccc2c(C)nc(Nc3nc(CSc4nc5ccccc5[nH]4)cc(=O)[nH]3)nc2c1	4%	?	15%	10µM*
COc1ccccc1C/C(N)=N/OC(=O)c1cccc([N+](=O)[O-])c1	-26%	?	-35%	12µM*
CCOC(=O)c1ccc(N2C(=O)C=CC2=O)cc1	0.5µM*	.	-27%	22%
CC(C)N(Cc1ccccc1)C(=O)c1nc(-c2ccc(Cl)cc2)n2c1CCCCC2	-6%	.	.	.
CCCCn1c(SCC(=O)N(CC)C2CCS(=O)(=O)C2)nc2cc(S(N)(=O)=O)ccc21 (configuration not stated)	-5%	-8%	2%	-16%
CC1CCN(S(=O)(=O)c2cccc(C(=O)N3CCN(c4ccc(F)cc4)CC3)c2)CC1	21%	?	1%	?
Cc1cc(NC(=S)Nc2ccc(C)c(Cl)c2)n[nH]1	7.1µM*	19%	-4%	33%[1.15 µM]
